Screens: PubChem BioAssay, National Center for Advancing Translational Sciences (NCATS)
In the library only some 10% were active in any assay of this set; here they are far more common.
3T3 cytotox – kills NIH 3T3 cells; NIH 3T3 viability, CellTiter-Glo ATP luminescence, 48-72 h; 4.3% of 94,000 active; Potency, µM (highest dose often 96.7 µM), for the others: at the top dose activity change, negative = cytotoxicity, most hits filed as inhibitors; note: % is set by controls: 0 for no effect and ±100 for the full control effect; nearly all actives have a fitted effect of over 55% in size
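Cytotoxicity was measured by CellTiter-Glo ATP luminescence after 48 or 72 h compound exposure at 37 °C. Mouse NIH 3T3 fibroblasts were seeded at 400 cells/well and dosed by 23 nL pin transfer.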
FLuc inh-1 – Photinus pyralis luciferase inhibition | AID 1347043 | Potency, µM (series often up to 115 µM), actives largely listed as inhibitors | 2.5% of 76,000 active | purified P. pyralis luciferase, luminescence, biochemical; note: % is set by controls: 0 for no effect and ±100 for the full control effect; nearly all actives have a fitted effect of over 65% in size
Target sequence (P08659 whole entry, looked up): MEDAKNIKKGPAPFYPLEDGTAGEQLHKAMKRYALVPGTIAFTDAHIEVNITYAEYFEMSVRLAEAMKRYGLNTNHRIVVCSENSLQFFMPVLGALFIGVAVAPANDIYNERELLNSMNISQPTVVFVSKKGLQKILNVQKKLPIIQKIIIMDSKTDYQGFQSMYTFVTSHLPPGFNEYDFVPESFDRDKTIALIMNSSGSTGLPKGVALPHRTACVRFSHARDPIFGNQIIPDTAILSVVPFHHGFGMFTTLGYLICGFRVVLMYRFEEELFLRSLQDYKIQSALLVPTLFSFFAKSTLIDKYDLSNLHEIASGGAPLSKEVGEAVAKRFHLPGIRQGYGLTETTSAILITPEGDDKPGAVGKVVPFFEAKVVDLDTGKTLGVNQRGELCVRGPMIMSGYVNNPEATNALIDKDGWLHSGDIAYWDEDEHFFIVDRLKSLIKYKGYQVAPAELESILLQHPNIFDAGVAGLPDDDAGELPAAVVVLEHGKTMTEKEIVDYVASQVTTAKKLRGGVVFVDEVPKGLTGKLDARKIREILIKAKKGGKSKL
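Biochemical qHTS: compound (6-point titration) added to 10uM D-luciferin plus 10uM ATP in Tris acetate pH 7.5 buffer with Mg, Tween-20 and BSA, then purified enzyme at 10nM; light output imaged.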
HEK293 tox – kills HEK 293 cells; HEK 293 viability, ATP luminescence (CellTiter-Glo), 48-72 h; Potency, µM (titrated, usually from 115 µM), without a hit: at the top dose activity change, negative = cytotoxicity, hits mostly inhibitors; 6.6% of 94,000 active; note: % is set by controls: 0 for no effect and ±100 for the full control effect; nearly all actives have a fitted effect of over 60% in size
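Viability of HEK 293 cells, plated at 250 cells/well, was judged by cellular ATP after compound treatment for 48 or 72 hr. Luminescence was imaged 10 min after CellTiter-Glo addition at room temperature.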
hNpr1 antagonist – antagonists of human natriuretic peptide receptor Npr1; HEK293 hNpr1 GloSensor cGMP, ANP-stimulated luminescence; Potency, µM (highest dose often 46.3 µM), for inactives: at the top dose activity change, negative = inhibition, most hits filed as inhibitors; 1.6% of 76,000 active; AID 1347048; calls by dose curve; note: % is set by controls: 0 for no effect and ±100 for the full control effect; nearly all actives have a fitted effect of over 60% in size
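Compound pre-incubated 30 min at room temperature on GloSensor-loaded HEK293 cells stably carrying hNpr1 and the pGS-40F cGMP biosensor. Stimulation uses hNppA at 0.1 nM final; luminescence is taken at baseline and 20 min post-agonist.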
GPT2 inh – GPT2 alanine aminotransferase inhibition | 0.25% of 100,000 active | Potency, µM (titrated, usually from 57.7 µM), without a hit: at the highest dose activity change, negative = inhibition, hits mostly inhibitors | Q8TD30 | Recombinant GPT2, coupled pyruvate oxidase/HRP Amplex Red fluorescence; note: % is set by controls: 0 for no effect and ±100 for the full control effect; nearly all actives have a fitted effect of over 60% in size
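Fluorescence read-out: pyruvate from GPT2 turnover coupled to pyruvate oxidase, HRP and Amplex Red (0.2mM ThPP, 0.2U/mL PO and HRP, 50uM Amplex final). Substrates 250uM a-KG, 2mM L-alanine; enzyme 10ng/uL; 30 min RT.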
FLuc SDR no ATP – binders stabilizing firefly luciferase, without ATP. shares compounds with FLuc inh-1. AID 1963318. Purified FLuc-C-HiBiT, Nano-Glo HiBiT luminescence, no ATP. 7.8% of 1,300 active. Potency, µM (doses to about 32.7 µM), without a hit: at the top dose activation (signal gain), hits mostly activators; note: nearly all actives have a fitted effect of over 55% in size
FLuc SDR ATP – firefly luciferase binding stabilization, ATP added. shares compounds with FLuc inh-1. purified FLuc-C-HiBiT + ATP, HiBiT complementation luminescence. AID 1963319. Potency, µM (highest dose often 32.7 µM), without a hit: at the top dose activation (gain of signal), actives largely listed as activators. 8.7% of 1,300 active;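 note: signal reports ligand binding via conformational change of the enzyme rather than luciferase catalysis; % of control where 0% means no effect; nearly all actives have a fitted effect of over 55% in size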
FLuc inh-2 – blocks firefly luciferase enzymatic activity | purified FLuc-C-HiBiT enzyme, luciferin luminescence | AID 1963320 | Potency, µM (top dose mostly 32.7 µM), without a hit: at the top dose activity change, negative = inhibition, usual class: inhibitors | 42% of 1,300 active | shares compounds with FLuc inh-1; note: % is set by controls: 0 for no effect and ±100 for the full control effect; nearly all actives have a fitted effect of over 70% in size
Numbers without * were called inactive; i = inactive; ? = inconclusive; · = no result shown; [ ] = remark or other dose. Unless noted, calls come from the whole dose curve; as a rule, active = well fitted curve in the direction sought with a large enough effect; inconclusive = small, poorly fitted or top-dose-only effect, or another doubt; inactive = no such curve, though single readings can be large; an effect the other way counts as inactive or inconclusive. Potency is the fitted concentration of half-maximal effect.

SMILES	3T3 cytotox	FLuc inh-1	HEK293 tox	hNpr1 antagonist	GPT2 inh	FLuc SDR no ATP	FLuc SDR ATP	FLuc inh-2
CCCC(=O)N1CCN(c2nc3ccc(F)cc3s2)CC1	·	·	·	·	·	25%	?	11µM*
Cc1ccc(Nc2ccnc(N3CCCC(C(=O)N4CCOCC4)C3)n2)cc1 (centres undefined)	?	·	?	·	i	·	·	·
Cc1nc2c(c(=O)n1C)CN(C(=O)[C@H]1CNC[C@H](C(=O)N3CCCC3)C1)C2	-4%	i	-4%	-2%	-21%[11.5 µM]	·	·	·
CCOc1ccc(C(=O)N2CCCC3(C2)NC(=O)N(Cc2ccccc2)C3=O)cc1 (centres undefined)	-29%	i	-23%	14%	i	·	·	·
Nc1ncnc2c1ncn2[C@H]1O[C@H](CO)[C@@H](O)[C@@H]1O	·	·	·	·	·	11%	10%	2%
COc1ccc(CN2C(=O)[C@@H]3C[C@@H](CN3C3CCN(C)CC3)Oc3ccccc32)cc1	-5%[138 µM]	i	-10%[172 µM]	-2%[70.6 µM]	i	·	·	·
Cc1ccc(C2Cn3nnc(C(=O)N4CCC(C(=O)NCCc5cccs5)CC4)c3CO2)cc1 (centres undefined)	-10%	10µM*	1%	-1%	i	12%	?	?
COc1ccc(OCc2cc(C(=O)N3C[C@H]4CC[C@H]3C4)n[nH]2)c(Cl)c1	?	8.9µM*	?	-18%	i	13%	13%	-5%
O=C1CCCN1CCCN1C(=O)[C@@H]2C[C@@H](O)CN2C2(CN(Cc3cccc(OC(F)(F)F)c3)C2)C1=O	-5%	i	i	6%	i	·	·	·
Cc1ccc2nc(-c3ccc(NC(=O)COc4ccc(Cl)c(C)c4)cc3)sc2c1	·	·	·	·	·	16%	10%	-11%
CN(Cc1cccnc1)c1ccc(-c2nc(COc3ccccc3)no2)cn1	?	7.9µM*	25µM*	10µM*	-7%	18%	18%	?
COc1ccc(-c2cccc(COc3cnc4c(ccn4CC(=O)O)c3)c2)c(C)c1	?	i	?	-11%[70.6 µM]	1%[88.5 µM]	9%	8%	-6%
COc1ccc(-n2nc3n(c2=O)CCN(C(=O)c2ccc(Cl)cc2)C3)cc1	-26%	·	?	·	i	·	·	·
CC1CCN(c2ncnc3c2cnn3-c2ccccc2)CC1	·	·	·	·	·	23%	?	6.2µM*
C[C@@H]1C(=O)O[C@H]2[C@H]1CC[C@@]1(C)Cc3sc(NC(=O)c4c(F)cccc4F)nc3[C@@H](C)[C@H]21	-29%	2.2µM*	?	?	-5%	20%	19%	9.9µM*
COc1cccc(Nc2nc(-c3ccccc3)no2)c1	45µM*	0.79µM*	?	8.9µM*	1%	?	?	6.2µM*
Cc1ccc(NC(=O)Nc2ccc(C)n(CC(=O)NC3CCCC3)c2=O)cc1	?	0.4µM*	?	?	-9%	1.6µM*	?	0.7µM*
COc1cccc2cc(C(=O)Nc3ccc(CC(=O)O)cc3)c(=O)oc12	·	·	·	·	·	2.5µM*	1.8µM*	3.1µM*
COc1ccccc1N1CCN(C(=O)c2noc(-c3ccc(C)cc3)n2)CC1	?	i	-25%	-6%	i	·	·	·
CC(C)CNC(=O)c1ccc2c(c1)C1(CCCN(CC3CC3)C1)CN2C (centres undefined)	-4%[138 µM]	i	?	2%[70.6 µM]	-12%[88.5 µM]	·	·	·
CSC(=S)Nc1ccc(-c2nc3ccc(C)cc3s2)cc1	·	·	·	·	·	25%	19%	2.5µM*
O=C1CCN(S(=O)(=O)c2ccccc2)CCCN(C(=O)CN2C(=O)CCC2=O)CCN1	-14%	i	-6%	-16%	1%	·	·	·
COc1ccc(C(=O)NCC2Cc3cc(C)cc(-c4nc5ccccc5s4)c3O2)c(OC)c1OC (centres undefined)	·	·	·	·	·	15%	11%	1%
CC(Oc1ccccc1)C(=O)NCc1nnc2ccc(-c3ccccc3)nn12 (centres undefined)	-11%	i	-33%	2%	3%	·	·	·
CN1CC(=O)N(C2CCCC2)Cc2c1ncnc2N1CCOCC1	-5%[138 µM]	i	3%[172 µM]	0%[70.6 µM]	0%[88.5 µM]	12%[49.3 µM]	8%[49.3 µM]	2%[49.3 µM]
SMILES	3T3 cytotox	FLuc inh-1	HEK293 tox	hNpr1 antagonist	GPT2 inh	FLuc SDR no ATP	FLuc SDR ATP	FLuc inh-2
O=C(CN1C(=O)NC2(CCCCC2)C1=O)N1CCN(c2ccc(F)cc2)CC1	-8%	i	3%	-24%	i	·	·	·
Fc1ccc(Cc2cn3cc(-c4ccc(F)cc4)nc3s2)cc1	·	·	·	·	·	?	?	0.88µM*
Cc1c(Cl)cccc1-n1nnc(-c2nc(-c3ccc4c(c3)OCO4)no2)c1C	·	·	·	·	·	18%	16%	11µM*
Cc1cc2c(c(-c3nc4ccccc4s3)c1)OC(CNC(=O)c1occc1C)C2 (centres undefined)	·	·	·	·	·	15%	12%	?
COc1cc(OC)cc(-c2ccc3ncc4ccc(=O)n(-c5ccc(N6CCNCC6)c(C(F)(F)F)c5)c4c3c2)c1	·	·	·	·	4%	·	·	·
Cc1nc2c(c(-c3ccc(O)cc3)n1)CN(Cc1ccccc1OC(F)(F)F)CC2	?	i	?	-6%	?	·	·	·
COCCn1cnc2ccc(-c3ccccc3)nc2c1=O	?	?	3%[230 µM]	7%[70.6 µM]	i	·	·	·
O=C(c1nccc2ccccc12)N1CC(N(Cc2cccnc2)C(=O)Nc2ccccc2)C1	?	i	?	-17%	i	·	·	·
CCN(CC1CCOCC1)C(=O)c1cccnc1SC/C=C/c1ccccc1	-25%	11µM*	?	-5%	i	8%	5%	?
Cc1ccc(CN2CCc3nc(C(=O)Nc4ccccc4)oc3CC2)cc1	?	5µM*	?	22µM*	-7%[88.5 µM]	14%[49.3 µM]	14%[49.3 µM]	?
CCCn1ccc2oc(C)c(C(=O)NCc3ccc(OC)cc3)c2c1=O	-25%	i	-26%	-1%	-26%	·	·	·
